Here are results for ten molecules from PubChem BioAssay.

As a reminder, the AC50 is the concentration giving half of the maximal activity seen. A word on the inhibition: it is the drop in the measured response relative to a control, in per cent.

Values joined by “and” are separate entries in the source; they are usually repeats but may differ in a detail not shown here. Equal entries are not always repeated. Results filed as inconclusive are left out. For some assays here: Entries with a potency or affinity are not part of this list. Active and inactive are the calls of the source. Unless noted, the rule behind the calls is not given here.

Experiment [1] in a line: growth inhibition of DIPG glioma cells, dose response, cell-based, SU-DIPG-XVII, MIPE5.0, CellTiter-Glo, qHTS (AID 1347060; cut-off not given, nearly all actives have AC50 up to about 26 µM;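 for AC50: cells exposed to compound for 48 hours before viability readout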). The conditions noted are these: SU-DIPG-XVII viability, CellTiter-Glo ATP luminescence. A general note: In ATP-based viability assays light output follows the ATP content of the culture.
Experiment [2] can be described thus: growth inhibition of DIPG glioma cells, dose response, cell-based, SU-DIPG-XIII, MIPE4.0, CellTiter-Glo, qHTS (AID 1347061; cut-off not given, nearly all actives have AC50 up to about 37 µM;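 note: cells exposed to compound for 48 hours before readout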). The conditions noted are these: SU-DIPG-XIII viability, CellTiter-Glo ATP luminescence.
Experiment [3] in a line: growth inhibition of DIPG glioma cells, dose response, cell-based, JHH-DIPG-1, MIPE4.0, CellTiter-Glo, qHTS (AID 1347062; cut-off not given, nearly all actives have AC50 up to about 27 µM;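 note: cells exposed to compound for two days before readout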). The note with it: JHH-DIPG-1 viability, CellTiter-Glo ATP luminescence.
Experiment [4] can be described thus: growth inhibition of DIPG glioma cells, dose response, cell-based, SU-DIPG-IV, MIPE4.0, CellTiter-Glo, qHTS (AID 1347063; cut-off not given, nearly all actives have AC50 up to about 30 µM;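 note: compound exposure lasted 48 hours before the viability readout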). The conditions noted are these: SU-DIPG-IV viability, CellTiter-Glo ATP luminescence.
A short description of experiment [5]: JHH-DIPG-1 glioma cell viability, MIPE5.0 library, CellTiter-Glo luminescence, qHTS (AID 1347067; cut-off not given, nearly all actives have AC50 up to about 26 µM;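 note: cells exposed to compound for 48 hours before readout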). The conditions noted are these: JHH-DIPG-1 glioma viability, CellTiter-Glo ATP luminescence.
The nature of experiment [6]: SU-DIPG-XXV glioma cell viability, MIPE5.0 library, qHTS (AID 1347068; cut-off not given, nearly all actives have IC50 up to about 30 µM).
Experiment [7] in a line: rescue of polyQ-huntingtin neuronal dysfunction in worms, whole organism, C. elegans mechanosensory neurons, N-terminal huntingtin (AID 1599). The note with it: touch response, stronger effect = higher value.
Experiment [8] in a line: reducers of polyQ inclusions in PC12 cells, cell-based, NGF-treated PC12, GFPQ80 (AID 1614).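 Note: lower means fewer inclusions and 0 means no inclusions at all.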 The conditions noted are these: PC12 NGF-treated GFP-polyQ80 inclusion reduction.
Experiment [9] can be described thus: suppressors of polyglutamine aggregation in yeast, 75Q-TubH (AID 1616). The note with it: S. cerevisiae 75Q-TubH polyglutamine aggregation suppression; stronger effect = higher value.
Experiment [10] can be described thus: circadian clock period modulators, cell-based, LOPAC library, luminescence reporter (AID 2774).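 Note: values are relative to mean of DMSO wells on each plate.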 The note with it: circadian reporter cells, at 7 µM, actives lie on both sides.
In experiment [11] the test system is Hepatitis C virus NS3 helicase. In words: HCV NS3 helicase inhibitors, primary screen, biochemical, fluorescence polarization, LOPAC1280 library (AID 687035; in the data active = inhibition above about 37%). The note with it: Purified HCV NS3 helicase, Cy5-dT15 ssDNA binding fluorescence polarization; stronger effect = higher value; concentration not given here. In general terms: Fluorescence polarisation rises when a labelled molecule tumbles more slowly, as on binding a larger partner.

A short description of experiment [12]: Cy5 fluorescence quenching or enhancement artefacts, artefact control for HCV NS3 helicase inhibitor project, biochemical, LOPAC1280 (AID 687037). The note with it: Cy5-DNA-NS3h complex fluorescence interference counterscreen. Background: Counterscreens check selectivity or assay interference.
Experiment [13] is described as follows: SU-DIPG-VI glioma cell viability, MIPE4.0 library, CellTiter-Glo luminescence, qHTS (AID 1347066; cut-off not given, nearly all actives have AC50 up to about 30 µM;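 note: cells exposed to compound for 48 hours before readout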). The conditions noted are these: CellTiter-Glo ATP luminescence.
The nature of experiment [14]: phospholipid biosynthesis inhibitors in animal cells, primary screen, cell-based, LOPAC library, screen 4 (AID 1347384). The note with it: phospholipid biosynthesis inhibition screen, at 10 µM.
Experiment [15] can be described thus: hESC survival regulators, cell-based (AID 493140).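 Note: cells exposed to compounds for four days before counting.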 The conditions noted are these: human embryonic stem cell survival screen; stronger effect = higher value.
Experiment [16] can be described thus: LFS_MB_1R medulloblastoma cell growth inhibition, synergistic combos for chromothripsis tumors, cisplatin or BGB combos (AID 1671452; in the data active = inhibition above about 80%;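 note: cells exposed for 96 hours before readout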). The note with it: LFS_MB_1R medulloblastoma cells, stronger effect = higher value.
Experiment [17] can be described thus: MDA-MB-436 breast carcinoma cell growth inhibition, synergistic combos for chromothripsis tumors, BGB or cisplatin combos (AID 1671458).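 Note: cells exposed for 96 hours; 0% = vehicle DMSO and 100% = killing by high DMSO.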 The conditions noted are these: MDA-MB-436 breast carcinoma growth inhibition, drug combinations, stronger effect = higher value.
Experiment [18] can be described thus: growth inhibition of BT084 medulloblastoma cells, cell-based, ICGC_MB145, cisplatin and BGB IC40 combos (AID 1671461; in the data active = inhibition above about 80%;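 note: cells exposed to drugs for 96 hours; 0% = vehicle DMSO and 100% = high DMSO full killing control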). The note with it: drug combinations, stronger effect = higher value.
The nature of experiment [19]: growth inhibition of RCMB18 medulloblastoma cells, cell-based, cisplatin and BGB IC40 combos (AID 1671462; in the data active = inhibition above about 80%;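 note: cells exposed to compound for four days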). The note with it: stronger effect = higher value.
Experiment [20] in a line: growth inhibition of CRL1545 osteosarcoma cells, cell-based, cisplatin and BGB IC20 combos (AID 1671464; in the data active = inhibition above about 80%;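 note: cells exposed to compound for 96 hours before readout; 0% = vehicle DMSO and 100% = high DMSO killing control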). The note with it: stronger effect = higher value.
Setting [21] is: measured here: combination with cisplatin, at 0.5 µM.

As to `CCOC(=O)[C@H](CCc1ccccc1)N[C@H]1CCc2ccccc2N(CC(=O)O)C1=O`, the molecule was classed as inactive in experiment [1], in experiment [5] and in [6]. In addition, the AC50 is 20.9 µM (active) in experiment [2], 16.6 µM (active) in [3] and 10.5 µM (active) in experiment [4].
As for `CC1=C(CC(=O)O)c2cc(F)ccc2/C1=C\c1ccc(S(C)=O)cc1` (stereo not drawn), the rescue above control in [7] was -1.24. This molecule also yielded an inclusion score in [8] of 2. The molecule also had an aggregation suppression score in experiment [9] of 1.01. The period change in experiment [10] was 0.265 h (inactive). Further, the inhibition in experiment [11] was 1% (inactive). Also, the fluorescence ratio (interference) in experiment [12] was 1 (inactive). Also, the molecule was classed as inactive in experiment [1], in experiment [13], in [5], in experiment [6] and in experiment [14]. Further, the half-maximal activity concentration (AC50) in experiment [2] is 20.9 µM (active).
In the case of `CCC(C)(C)C(=O)O[C@H]1C[C@@H](C)C=C2C=C[C@H](C)[C@H](CC[C@@H]3C[C@@H](O)CC(=O)O3)[C@H]21`, the survival in [15] is 1.17 (inactive). The molecule was called inactive in experiment [2] and in experiment [6]. Besides, the AC50 in experiment [4] was 18.7 µM (active).
Molecule `NC12CC3CC(CC(C3)C1)C2` displayed a rescue above control in experiment [7] of -3.19. Further, the inclusion score in experiment [8] turned out to be 2. Further, in experiment [9], the aggregation suppression score came to 1.59. Moreover, the period change in experiment [10] was -0.05 h (inactive). Moreover, the survival in experiment [15] was 4.42 (inactive). For the same molecule, the inhibition in experiment [11] is -1% (inactive). The fluorescence ratio (interference) in experiment [12] is 0.9 (inactive). Also, the call in experiment [1], in experiment [13], in experiment [5], in [6] and in experiment [14] was inactive.
For the molecule `CCC1(c2ccccc2)C(=O)NCNC1=O`, in [7], the rescue above control was -6.81. In experiment [8], this molecule had an inclusion score of 2. In experiment [9], this molecule registered an aggregation suppression score of 1.22. Moreover, the period change in [10] was -0.19 h (inactive). Further, the survival in [15] is 5.92 (inactive). Besides, in experiment [11], the inhibition was 1% (inactive). Besides, the fluorescence ratio (interference) in [12] is 1 (inactive). For the same molecule, the molecule was classed as inactive in experiment [1], in experiment [13], in experiment [5], in [6] and in experiment [14]. The AC50 in [3] is 8.33 µM (active); in [4], 5.9 µM (active).
With `CC(C)NCC(O)c1ccc(O)c(O)c1` (stereo not drawn), the rescue above control in experiment [7] turned out to be 7.5. This molecule also registered an inclusion score in experiment [8] of 2. The molecule also had an aggregation suppression score in [9] of 1.28. In experiment [10], the period change is -0.07 hour (inactive) and 0.21 hour (inactive). For the same molecule, in [15], the survival is 4.58 (inactive) and 3.08 (inactive). In addition, the inhibition in experiment [11] was -3% (inactive). In [12], the fluorescence ratio (interference) was 1 (inactive). Further, the outcome in [1], in [13], in experiment [5], in [6] and in experiment [14] was inactive. For the same molecule, the AC50 in [3] was 1.48 µM (active).
Turning to `CN(C)CCCN1c2ccccc2CCc2ccc(Cl)cc21`, in experiment [9], the aggregation suppression score came out at 0.939. In addition, in [10], the period change was -0.12 h (inactive). The survival in experiment [15] is 4.17 (inactive). For the same molecule, the inhibition in experiment [11] is -4% (inactive). The fluorescence ratio (interference) in [12] was 1 (inactive). Also, the call in [1], in [6] and in experiment [14] was inactive. For the same molecule, the figures for the AC50 in [2], in experiment [3] and in [4] were 0.662 µM (active), 9.35 µM (active) and 18.7 µM (active), respectively.
In the case of `O=C1CCC(N2C(=O)c3ccccc3C2=O)C(=O)N1` (stereo not drawn), in experiment [7], the rescue above control is 21.9. Besides, in [8], the inclusion score was 2. The aggregation suppression score in [9] is 1.48. Moreover, the period change in experiment [10] was 0.105 h (inactive). Further, the survival in experiment [15] is 19.2 (inactive). Moreover, the inhibition in experiment [11] was -6% (inactive). Besides, the fluorescence ratio (interference) in experiment [12] is 1 (inactive). Moreover, the molecule was called inactive in [2], in [4], in experiment [13], in experiment [5], in experiment [6] and in [14].
Molecule `CCN(CC)CCCC(C)Nc1c2ccc(Cl)cc2nc2ccc(OC)cc12` (stereo not drawn) displayed a rescue above control in experiment [7] of 26.7. For the same molecule, in experiment [9], the aggregation suppression score came out at 1.04. Moreover, the period change in [10] is 0.21 h (inactive). Further, the inhibition in experiment [11] was 1% (inactive); in [16] (at 0.5 µM), 3.87% (inactive); in [16] (measured here: combination with BGB IC40, at 0.05 µM), -25.2%; in experiment [16] (setting [21]), 4.45%; in experiment [16] (measured here: combination with cisplatin, at 5 µM) it was 100%; in [17] (at 0.5 µM), 4.39% (inactive). For the same molecule, the inhibition in [17] (measured here: BGB combination, at 0.5 µM) is -0.472%; in experiment [17] (measured here: BGB combination, at 5 µM), 95.8%; in experiment [17] (measured here: cisplatin combination, at 0.5 µM), -17.3%; in experiment [17] (measured here: cisplatin combination, at 5 µM) it was 98%; in experiment [18] (at 0.5 µM) it was 1.42% (inactive); in experiment [18] (cisplatin combination, at 0.5 µM), -5.45%. Besides, the inhibition in experiment [18] (cisplatin combination, at 5 µM) was 99.5%; in [18] (measured here: BGB IC40 combination 0.05 uM, at 0.05 µM) it was -3.72%; in experiment [18] (single agent, at 5 µM), 105%; in [19] (at 0.5 µM), -4.03% (inactive); in experiment [19] (cisplatin combo, at 5 µM), 92.9%; in experiment [19] (measured here: BGB IC40 combination, at 0.05 µM), -9.76%. Further, the inhibition is -29.6% in experiment [19] (setting [21]); 73.4% in experiment [19] (single agent, at 5 µM); 9.17% (inactive) in experiment [20] (at 0.5 µM); -5.37% in experiment [20] (measured here: with BGB IC20 combination, at 0.5 µM); 14.5% in [20] (measured here: with cisplatin IC20 combination, at 0.5 µM); -8.93% in experiment [20] (single agent, at 0.05 µM). The inhibition in experiment [20] (single agent, at 5 µM) is 99.9%. In addition, the fluorescence ratio (interference) in experiment [12] is 1 (inactive). For the same molecule, the results for the AC50 in experiment [1] and in experiment [5] were 8.33 µM (active) and 11.8 µM (active), respectively. The molecule was classed as inactive in [14].
On to `CCN(CC)CCCC(C)Nc1ccnc2cc(Cl)ccc12` (stereo not drawn), for which the rescue above control in experiment [7] amounted to 4.09. This molecule also registered an inclusion score in experiment [8] of 2. The molecule also had an aggregation suppression score in [9] of 1.49. Also, the period change in [10] was 0.02 h (inactive). For the same molecule, the survival in experiment [15] was 6.67 (inactive). Also, the inhibition in experiment [11] was -3% (inactive). The fluorescence ratio (interference) in [12] is 1 (inactive). For the same molecule, the AC50 in experiment [2] is 0.00833 µM (active). Also, the call in experiment [5], in experiment [6] and in experiment [14] was inactive.
